Source: PubChem BioAssay
HT1080NT lethal = qHTS for induction of synthetic lethality in tumor cells producing 2HG: qHTS for the HT-1080-NT fibrosarcoma cell line; HT-1080-NT fibrosarcoma viability, CellTiter-Glo ATP luminescence, 48 h; Potency, µM (top dose mostly 46.1 µM), for inactives: at the highest dose activity, negative = less viability, actives largely listed as cytotoxic; hit rate 1.6% among 360,000; AID 686970, 2013;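 note: NT is the 2HG producing partner of a matched IDH1 knockdown line; 0% = DMSO-treated cells and -100% = media-only wells without cells; nearly all actives have a fitted effect of over 55% in size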
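750 cells/well, RPMI + 5% FBS; 2 h settle, compound pin-transfer, 48 h at 37 degrees C. CellTiter-Glo 10 min RT, luminescence. Normalized to DMSO and media-only wells.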
DT40 TDP1 CPT = qHTS for Inhibitors of human tyrosyl-DNA phosphodiesterase 1 (TDP1): qHTS in cells in presence of CPT; chicken DT40 Tdp1-/-;hTDP1 cells + 20 nM CPT, ATP luminescence, 48 h; Potency, µM (doses to about 46.2 µM), for inactives: at the highest dose activity change, negative = growth inhibition, hits mostly inhibitors; hit rate 12% among 420,000; AID 686979, 2013; note: nearly all actives have a fitted effect of over 55% in size
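Cell growth measured by CellTiter-Glo luminescence after a minimum 48 h, 37 C compound exposure with 20 nM CPT in Tdp1-knockout DT40 cells stably expressing hTDP1, seeded 400/well; qHTS titration format.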
KB-V1 cytotox = qHTS assay for MDR1-selective chemotherapeutics: Primary screen using the drug-selected MDR subline cells KB-V1. KB-V1 MDR cells viability, CellTiter-Glo, 72 h. Potency, µM (series often up to 46.1 µM), hits mostly cytotoxic. hit rate 3.4% among 400,000. AID 1347076, 2019; note: nearly all actives have a fitted effect of over 60% in size
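qHTS viability screen in drug-selected KB-V1 MDR cells: 72 h compound treatment at 37 degrees C, ATP luminescence end point.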
HT1080 IDH1KD tx = qHTS for induction of synthetic lethality in tumor cells producing 2HG: qHTS for the HT-1080-IDH1KD cell line; HT-1080 IDH1 knockdown viability, ATP luminescence, 48 h; Potency, µM (series often up to 46.1 µM), inactives show at the highest dose activity, negative = toxicity, hits mostly cytotoxic; hit rate 2% among 360,000; AID 686971, 2013;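 note: 0% = DMSO wells and -100% = cell-free medium wells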
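HT-1080-IDH1KD cells (IDH1 knocked down), 750/well in RPMI with 5% FBS, treated with compound 48 h at 37 degrees C. Viability by CellTiter-Glo luminescence, normalised to DMSO and no-cell wells; concentration-response curves classed.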
DT40 TDP1 no CPT = qHTS for Inhibitors of human tyrosyl-DNA phosphodiesterase 1 (TDP1): qHTS in cells in absence of CPT | DT40 Tdp1-/- hTDP1 cells, no CPT, ATP luminescence, 48 h | Potency, µM (highest dose often 46.2 µM), inactives show at the top dose activity change, negative = growth inhibition, actives largely listed as inhibitors | hit rate 15% among 420,000 | AID 686978, 2013; note: nearly all actives have a fitted effect of over 55% in size
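Luminescent ATP content (CellTiter-Glo) served as the growth readout. Knockout chicken DT40 cells expressing human TDP1 were exposed to compounds without camptothecin for a minimum 48 hr at 37 °C.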
KB-3-1 cytotox = qHTS assay for MDR1-selective chemotherapeutics: Primary screen using the parental adenocarcinoma cell KB-3-1; KB-3-1 viability, CellTiter-Glo ATP luminescence, 72 h; Potency, µM (titrated, usually from 46.1 µM), most hits filed as cytotoxic; hit rate 1.4% among 400,000; AID 1347075, 2019; note: nearly all actives have a fitted effect of over 60% in size
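Here the drug-naive KB-3-1 line serves as comparator for MDR sub-line selectivity; cells received compound titrations, 72 h at 37 °C, then CellTiter-Glo readout.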
An asterisk follows results filed as active; i = inactive; ? = inconclusive; . = not tested or not shown; ! = not confirmed by another sample; [ ] = dose if it differs, or a comment. This is a sample that favours compounds with a hit; in the whole collection about 19% have one here. Calls come from the whole dose curve; as a rule, active = well fitted curve in the direction sought with a large enough effect; inconclusive = small, poorly fitted or top-dose-only effect, or another doubt; inactive = no such curve, though single readings can be large; an effect the other way counts as inactive or inconclusive. Unless noted, % is set by controls: 0 for no effect and ±100 for the full control effect; potency is the fitted concentration of half-maximal effect.

SMILES	HT1080NT lethal	DT40 TDP1 CPT	KB-V1 cytotox	HT1080 IDH1KD tx	DT40 TDP1 no CPT	KB-3-1 cytotox
COCCNc1nnc(SCC(=O)Nc2cc(-c3ccccc3)nn2-c2ccccc2)s1	-9%	26µM*	16µM*	6%	16µM*	i
O=C(Cn1cnc2c(oc3ccccc32)c1=O)N1CCCc2ccccc21	1%	1%	4.1µM*	0%	-15%	i
CCOC(=O)c1ccc(N(CC2CO2)S(=O)(=O)c2ccc(C)cc2)cc1 (configuration not stated)	-1%	13µM*	i	-1%	16µM*	i
COc1ccc2ccc(OC)c(/C=N/n3cnnc3)c2c1	-20%	0%	i	-7%	?	i
O=C(Cc1ccc[nH]c1=O)c1ccc(F)cc1	.	-1%	i	.	-9%	i
COc1ccc(-c2c[n+]3c4n2CCCCC4=C(c2ccccc2)C3)cc1	-1%	3.3µM*	i	-16%	5.2µM*	?
OCC1OC(n2cnc3c(=S)nc[nH]c32)C(O)C1O (configuration not stated)	.	10µM*!	?	.	?	0.58µM*
CC(C)Cn1c(-c2ccccc2Cl)nc2ccccc21	.	?	i	.	16µM*	i
CN(C)c1ccc(CNC(=O)c2cc3ccccn3n2)cc1	.	-11%	i	.	-11%	i
COc1ccccc1N(C)S(=O)(=O)c1ccc(C(=O)Nc2ccc3nc(C)sc3c2)cc1	-12%	16µM*	23µM*	-27%	?	?
c1csc(-c2nnc(-c3ccc(N4CCOCC4)cc3)o2)c1	9%	?	i	7%	?	i
CCOC(=O)C1CCCN(C(=O)C2CCCN(S(=O)(=O)c3ccc4c(c3)oc(=O)n4C)C2)C1 (configuration not stated)	3%	-20%	i	5%	?	i
COc1ccc(NC(=O)c2c(-c3ccc(C)cc3)nnc3ccccc23)c(OC)c1	.	18µM*	i	.	16µM*	i
Cc1ccc(S(=O)Cc2nc(-c3ccc(C(=O)NC(C)c4ccccc4)cc3)oc2C)cc1 (configuration not stated)	.	?	i	.	15µM*	i
COc1ccc(CN2C(=O)CSCC2(C)C(=O)NCc2ccccc2)cc1 (configuration not stated)	7%	?	i	0%	-28%	i
CC(CCc1ccc(O)cc1)NCc1ccc(Br)cc1 (configuration not stated)	?	12µM*	i	?	16µM*	i
CCc1ccc(CNC(=O)c2c3c(nc4ccccc24)C(=O)N(C2CCCCC2)C3)cc1	.	?	13µM*	.	16µM*	i
COc1ccccc1-c1cccc(-c2nc(C(=O)Nc3nccs3)cc3c2[C@H](CCO)N(C(C)=O)C3)c1	?	6.5µM*	?	?	5.8µM*	i
Cc1cnc(CNc2cc(-c3ccc(C(=O)N(C)C)cc3)ncn2)cn1	.	5%	.	.	20%	.
CCCCN(C(=O)CCOc1ccc(OCC)cc1)c1c(N)n(Cc2ccccc2)c(=O)[nH]c1=O	-11%	-11%	i	-6%	-30%	i
CCN(CC)CCN(C)C(c1cc2ccccc2o1)c1nnnn1C(C)(C)C (configuration not stated)	0%	?	?	-12%	?	i
Cc1cccc(NC(=O)C2CCCN2S(=O)(=O)c2ccc3nc(-c4ccccc4)[nH]c3c2)c1 (configuration not stated)	.	?	.	.	18µM*	.
Cc1ccc2cc(CCNS(=O)(=O)c3ccc(Cl)cc3)c(=O)[nH]c2c1C	-17%	21µM*	i	-14%	23µM*	i
Cc1cccc(C)c1NC(=S)N/N=C/c1ccc(OCCC(C)C)cc1	-9%	9.2µM*	?	-7%	7.3µM*	?
CCOc1ccc(NC(=O)COc2ccc(C(=O)NC(C)c3ccc(S(N)(=O)=O)cc3)cc2OC)cc1 (configuration not stated)	12%	-29%	i	8%	?	?
SMILES	HT1080NT lethal	DT40 TDP1 CPT	KB-V1 cytotox	HT1080 IDH1KD tx	DT40 TDP1 no CPT	KB-3-1 cytotox
O=C(Nc1cccc(S(=O)(=O)N2CCCC2)c1)c1cccc(S(=O)(=O)N2CCOCC2)c1	-4%	?	i	7%	?	i
Cc1cc(C)c(-c2cc(NC(=O)CSc3nncn3C)n(-c3ccccc3)n2)cc1C	-6%	18µM*	i	-23%	21µM*	i
CCOc1ccc(NC(=O)/C(C=Nc2ccccc2)=C(\C)O)cc1	22%	3%	?	23%	-15%	i
Brc1ccc2c(c1)CN1CCCC1=N2	-12%	13µM*	i	-18%	21µM*	i
CCc1nc2sc3c(N4CCC(C)CC4)ncnc3c2c2c1CCCC2	.	5%	i	.	6%	i
CCCCN1C2=NC(c3ccccc3)CN2c2ccccc21 (configuration not stated)	-1%	?	i	-5%	26µM*	i
Cc1ccc(NC(=O)CSc2cn(CC(=O)N3CCOCC3)c3ccccc23)cc1Cl	.	21µM*	.	.	21µM*	.
Cc1cccc(NC(=O)CNC(=O)Cn2ncc(Cl)c(Cl)c2=O)c1C	26µM*	12µM*	?	7.3µM*	9.2µM*	?
COCCNC(=O)c1sc2nc(-c3ccccc3)cn2c1C	11%	-2%	13µM*	16%	-5%	i
CCCS(=O)(=O)NCCc1sc2nc(-c3ccc(Cl)cc3)nn2c1C	.	5.2µM*	.	.	8.2µM*	.
O=C1CC(c2nc(-c3ccccc3)no2)CN1c1ccc2c(c1)OCCO2 (configuration not stated)	.	-10%	i	.	-12%	i
C=CCc1ccc(OCC(O)CO)c(OC)c1 (configuration not stated)	0%	-1%	i	-9%	8%	i
COc1cccc(/C=C2\SC(=S)N(CCC(=O)NC3C=CS(=O)(=O)C3)C2=O)c1 (configuration not stated)	16µM*	?	i	?	?	?
Cc1c(NC(=O)c2nn(C(C)C)c(=O)c3ccccc23)c(=O)n(-c2ccccc2)n1C	-6%	-19%	i	-2%	-13%	i
CCOCc1cnc(C)nc1NCC(=O)c1c(C)[nH]c2ccccc12	-6%	-13%	i	-9%	-21%	23µM*
